Screening results as filed in PubChem.
Only some compounds are listed: those with a hit (about 2.6% of all), similar ones and a draw of the others.
Cruzain noTriton: blocks cruzain activity in detergent-free assay. P25779. purified cruzain, Z-FR-AMC fluorescence, no detergent. Potency, µM, actives largely listed as inhibitors. 200,000 tested, 2.3% active; note: nearly all actives have a fitted effect of over 40% in size
Target sequence (P25779 123-467 limits assumed): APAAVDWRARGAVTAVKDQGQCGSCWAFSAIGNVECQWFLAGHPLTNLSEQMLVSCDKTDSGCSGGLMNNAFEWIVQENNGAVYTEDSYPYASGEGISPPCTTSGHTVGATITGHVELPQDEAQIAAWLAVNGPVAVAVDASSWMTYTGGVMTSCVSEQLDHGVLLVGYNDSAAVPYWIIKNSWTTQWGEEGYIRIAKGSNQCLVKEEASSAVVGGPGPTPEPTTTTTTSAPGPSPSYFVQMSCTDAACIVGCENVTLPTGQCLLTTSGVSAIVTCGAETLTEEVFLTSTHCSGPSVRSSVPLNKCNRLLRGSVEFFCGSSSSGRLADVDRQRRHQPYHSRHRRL
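Purified cruzain at 1.5 nM, pre-incubated 15 min with compound at room temperature in 100 mM sodium acetate pH 5.5, 5 mM DTT, 0.00005% Triton X-100. Reaction started with 2 uM Z-FR-AMC; AMC fluorescence increase over 60 s gives rate.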
Cruzain Triton: inhibitors of Trypanosoma cruzi cruzain with detergent; AID 1478; Potency, µM, hits mostly inhibitors; P25779; 200,000 tested, 0.43% active; purified cruzain, Z-FR-AMC fluorescence, 0.01% Triton; note: nearly all actives have a fitted effect of over 40% in size
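15 min RT preincubation of 1.5 nM cruzain with compound, then 2 uM Z-FR-AMC added; kinetic AMC fluorescence, 60 s delta. Triton X-100 0.01%, pH 5.5.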
Of the large screens only hits and unclear results are named; the others gave an inactive call; ! = repeats disagree. Calls come from the whole dose curve; as a rule, active = well fitted curve in the direction sought with a large enough effect; inconclusive = small, poorly fitted or top-dose-only effect, or another doubt; inactive = no such curve, though single readings can be large; an effect the other way counts as inactive or inconclusive.

O=C(CC1SC(=Nc2ccccc2)N(CCCO)C1=O)Nc1ccc(Cl)cc1 (stereo not drawn)	Cruzain noTriton inconclusive
Cc1ccc(NC(=O)CSc2nc3c(c(=O)[nH]2)CCC3)cc1Cl	none
CC(C)CC(C(=O)Nc1oc(-c2ccco2)c(-c2ccco2)c1C#N)N1C(=O)c2ccccc2C1=O (stereo not drawn)	Cruzain noTriton 31.6µM
O=C(CN1C(=O)C2CC=CCC2C1=O)Nc1nnc(SCc2ccc(Cl)cc2)s1 (stereo not drawn)	none
O=c1cc(-c2ccc(O)c(O)c2)oc2cc(O)cc(O)c12	none
CC(C)CNS(=O)(=O)c1cc(C(=O)OCC(=O)c2ccc3c(c2)OCCO3)c(Cl)cc1Cl	Cruzain noTriton inconclusive
O=C1NC(c2ccccc2)=N/C1=C/c1ccco1	none
CCOc1ccc(N2C(=O)CC(Sc3ncccn3)C2=O)cc1 (stereo not drawn)	none
CCn1c(-c2nonc2NC(=O)c2ccccc2)nc2ccccc21	none
CCOC(=O)C1=C(C)N=c2s/c(=C\c3cc(OC)c(OC)c(OC)c3)c(=O)n2C1/C=C/c1ccccc1 (stereo not drawn)	none
O=C(Cc1nc2ccccc2[nH]1)N/N=C/c1ccccc1	none
N#Cc1nc(Cc2cccc3ccccc23)oc1N1CCOCC1	none
COc1cc(-c2nc(S(=O)(=O)c3ccc(Br)cc3)c(N3CCOCC3)o2)cc(OC)c1OC	Cruzain noTriton inconclusive
Cn1cc(-c2nc3cncnc3n(CCN)c2=O)c2ccccc21	none
COc1ccc(NC(=O)CSc2nnc(NC(=O)Nc3ccccc3)s2)c(OC)c1	none
COc1ccc(-c2cc3nnc(-c4ccccc4)nc3s2)cc1	Cruzain noTriton 3.16µM
Cc1c(C(=O)N/N=C/c2ccccc2)[nH]c2ccc(Cl)cc12	none
O=C(CN1C(=O)/C(=C\c2ccc(F)cc2)Oc2ccccc21)NCc1ccco1	Cruzain noTriton 25µM, Cruzain Triton 25µM
Cc1nc(CC(=O)Nc2cc(Cl)ccc2C)cs1	none
CCc1ccc(NC(=O)c2cc(-c3ccc(OC)cc3)on2)cc1	Cruzain noTriton 13µM
O=C(Cc1ccccc1)NNC(=O)Nc1ccc(Cl)c(Cl)c1	none
CCOC(=O)N1CCN(C(=O)Cc2ccc(Cl)cc2)CC1	none
Cc1cccc(C(=O)NCCc2nc3ccccc3n2Cc2ccc(Cl)cc2)c1	Cruzain noTriton inconclusive, Cruzain Triton 7.9µM
CCCNC(=O)C1CCC(Cn2c(=O)c3sccc3n(CC(=O)NCc3ccccc3)c2=O)CC1 (stereo not drawn)	none
Cc1nn(C)c2c1c(C(F)(F)F)cc(=O)n2C(C)C(=O)N1CCN(c2ccccc2)CC1 (stereo not drawn)	Cruzain noTriton inconclusive
COc1ccc(C2c3[nH]c4ccc(OC)cc4c3CCN2C(=O)Nc2ccccc2)cc1 (stereo not drawn)	Cruzain noTriton 25µM
Cc1sc2ncn(CC(=O)N(C)c3cccc(C(F)(F)F)c3)c(=O)c2c1S(=O)(=O)N1CCN(c2ncccn2)CC1	Cruzain noTriton inconclusive
N#Cc1c(C(F)(F)F)cc(-c2cccs2)nc1SCc1cccnc1	Cruzain noTriton inconclusive, Cruzain Triton 31.6µM
COc1ccc(C2Nc3ccccc3C(=O)N2Cc2ccco2)cc1COc1ccccc1F (stereo not drawn)	Cruzain noTriton 25.1µM
COc1ccc(-n2c(Cc3cccn3C)nnc2SCC(=O)Nc2ccc(C)cc2)cc1	none
CCn1c2ccccc2c2cc(/C=N/NC(=O)c3cccc(C)c3)ccc21	Cruzain noTriton 7.9µM
COc1ccc(CNC(=O)c2ccc3nc(CCc4ccccc4)oc3c2)c(OC)c1	Cruzain noTriton inconclusive
CCc1nn(Cc2cc(C)ccc2C)c(=O)c2cc3cc(C)ccc3n12	none
Cc1ccc(CCNC(=O)c2ccc(CNS(=O)(=O)c3ccc(F)cc3)cc2)cc1	none
O=C1C2C3c4ccccc4C(c4ccccc43)[C@@H]2C(=O)N1c1nc(-c2ccccc2)cs1 (stereo partly drawn)	Cruzain noTriton 13µM
COc1ccccc1-c1nnc(SCC(=O)c2ccc(Cl)cc2)n1-c1ccccc1	Cruzain noTriton 25µM
CCOc1ccc(S(=O)(=O)c2cn(Cc3cc(C)ccc3C)c3ccc(OCC)cc3c2=O)cc1	Cruzain noTriton 16µM
COc1ccc(CCNC(=O)c2cc3c(s2)-c2ccccc2OC3)cc1OC	Cruzain noTriton inconclusive
O=C(CCn1cnc2ccccc2c1=O)Nc1nc(-c2ccc(Br)cc2)cs1	Cruzain noTriton 25µM
O=C(Oc1oc(-c2ccco2)nc1C=Nc1ccccc1)c1ccco1	Cruzain noTriton 16µM, Cruzain Triton 14µM
COc1ccc(N2C(=O)CS(=O)(=O)C23C(=O)N(Cc2cccc(F)c2)c2ccccc23)cc1OC (stereo not drawn)	none
O=C(c1cccc(Cl)c1)n1nc(-c2cccnc2)nc1NCc1ccccc1	none
C/C(=N\NC(=O)CNc1cccc(C)c1)c1ccc(Br)s1	none
CC1=C(C(=O)Nc2ccccc2)C(c2cccnc2)n2nc(SCc3ccccc3Cl)nc2N1 (stereo not drawn)	none
C=CCSc1nnc(NC(=O)COc2ccc3ccccc3c2)s1	Cruzain noTriton 12.6µM
C[C@H]1OC(OC2C(O)[C@@H](O)C(OC3C(O)[C@@H](O)C(O)O[C@@H]3CO)O[C@@H]2CO)[C@H](O)C(O)C1N[C@H]1C=C(CO)[C@@H](O)[C@H](O)C1O (stereo partly drawn)	none
CC1CN(c2oc(Cc3cccc4ccccc34)nc2C#N)CC(C)O1 (stereo not drawn)	Cruzain noTriton inconclusive
Cc1cccc2c1-c1sc(C(=O)NCCc3ccc(Cl)cc3)cc1CO2	Cruzain noTriton 25µM
O=C(Nc1ccc(Cl)cc1)c1ccc2c(c1)N(Cc1ccccc1)C(=O)c1ccccc1S2(=O)=O	Cruzain noTriton inconclusive
CCOc1cc(C#N)c(NC(=O)Cn2nnc(-c3ccc(C)cc3)n2)cc1OCC	none
O=C(CCc1ccccc1)N1CCc2c([nH]c3ccccc23)C1c1ccc(Cl)cc1 (stereo not drawn)	Cruzain noTriton inconclusive
CCc1ccc(S(=O)(=O)c2cn(CC(=O)Nc3ccc(F)c(Cl)c3)c3ccccc3c2=O)cc1	none
COc1cccc(C(=O)Nc2cc(-c3cn4cccnc4n3)ccc2C)c1OC	none
O=c1c2c3c(sc2nnn1CCCCOc1ccc(Cl)cc1)CCCC3	none
COc1cccc(NC(=O)Cn2cc(C#N)c3ccccc32)c1	none
CC1=CC(C)(C)n2c(O)c(N=NC(N)=S)c3cccc1c32	none
O=C(Nc1nc(-c2cc(Cl)sc2Cl)cs1)c1cccs1	Cruzain noTriton inconclusive
CC(=O)NCCC(=O)Nc1nc(-c2cccs2)c(-c2cccs2)s1	Cruzain noTriton inconclusive
COC(=O)c1c(C)oc2ccc(N(C(=O)Oc3ccccc3)S(=O)(=O)c3ccc(C(C)(C)C)cc3)cc12	none
O=C(Nc1nc(-c2ccc3c(c2)OCCO3)cs1)c1ccc(S(=O)(=O)N2CCCCC2)cc1	Cruzain noTriton 12.6µM
COc1ccccc1-c1cc(-c2ccc(C)cc2)nc(SCc2nnc(-c3ccccc3)o2)c1C#N	Cruzain noTriton 4µM
CCC(=O)Nc1nnc(CSCc2ccc(F)cc2)s1	none
CN(C)c1nc(N2CCOCC2)nc(N(c2ccccc2)c2ccccc2)n1	Cruzain noTriton inconclusive
CN1CCN(c2nc(C#N)cc(-c3ccccc3)n2)CC1	Cruzain noTriton inconclusive
N#Cc1nc(Cc2cccc3ccccc23)oc1N1CCN(c2ccccc2)CC1	Cruzain noTriton 7.94µM
CC(C)CN1CCCC2(CCN(C(=O)c3ccco3)CC2)C1	none
COC(=O)CSc1nnc(-c2ccccc2OC)n1-c1ccc(C)cc1	none
N#Cc1c(NCCCO)nc(-c2ccco2)c2c1CCCC2	Cruzain Triton 16µM
CSc1ccc(/C=N/NC(=O)COc2ccc(Br)cc2Cl)cc1	Cruzain noTriton 25.1µM
CCOc1ccc(NC(=O)CSc2nnc(NC(=O)Nc3ccccc3)s2)cc1	none
